This note sets out measurements from PubChem BioAssay.

For test [1], the system named is Wnt5a (protein binding on small-molecule microarray). As to the kind of experiment: small molecules binding Wnt5a protein – biophysical, small-molecule microarray, 635/667 nm fluorescence, primary screen (AID 1142).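 Also: fluorescence read at 667 nm with signal to noise per printed feature.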 To be noted: 635 nm fluorescence, higher = more signal.
Test [2] can be described thus: ATP-based viability of Huh7 replicon cells – cell-based, CellTiter-Glo luminescence, basal, 48 h, cytotoxicity control for HCV replication inhibitor project, primary screen (AID 1143).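 Also: Huh7 hepatoma cells carrying a hepatitis C replication reporter with no stimulus; test concentration not given here.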 To be noted: higher = more signal, called active from +8 up or from −8 down. For orientation: In antiviral work, replicon cells carry a viral genome segment that copies itself.
A short description of test [3]: Pseudomonas biofilm growth suppression – PAO1 strain, BacTiter-Glo luminescence, LB-PBS, primary screen (AID 1144). To be noted: P. aeruginosa PAO1 biofilm, 12 h, higher = more signal.
Test [4] in a line: basal CRE-LacZ reporter activity in PC12 – cell-based, unstimulated, primary screen (AID 1145). To be noted: no forskolin, luminescence, 4.5 h, higher = more signal, called active from +8 up or from −8 down.
Test [5] is described as follows: forskolin-driven CRE-LacZ activity in PC12 – cell-based, CRE-LacZ reporter, forskolin-stimulated, primary screen (AID 1146).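 Also: PC12 cells with 6xCRE LacZ reporter stimulated by forskolin 10 µM; beta-galactosidase reporter signal reflecting CREB driven transcription.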 To be noted: luminescence, 4.5 h, higher = more signal, called active from +8 up or from −8 down.
In test [6] the target is Streptavidin (Streptomyces avidinii) (UniProt P22629). As to the kind of experiment: compounds binding control protein streptavidin – biophysical, small-molecule microarray, 635/667 nm fluorescence, artefact control for SMM compound annotation, primary screen (AID 1147).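 Also: signal reflects streptavidin binding to arrayed compounds as a control protein.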 To be noted: higher = more signal.
The nature of test [7]: probe aInhba binding on compound microarray – biochemical, small-molecule microarray, 635/667 nm fluorescence, primary screen (AID 1148).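 Also: score merges 667nm spot fluorescence with signal-to-noise for antibody binding to printed compounds.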 To be noted: higher = more signal.
Test [8] concerns the target Torsin-1A (Homo sapiens) (UniProt O14656). Description: TOR1A wild-type binding on microarray – cell lysate, small-molecule microarray, lysate, 635/667 nm, primary screen (AID 1149). To be noted: COS7 hTOR1A-WT lysate, 635 nm fluorescence, higher = more signal.
Test [9] shares this target. As to the kind of experiment: torsin A mutant lysate binding on microarrays – cell lysate, small-molecule microarray, COS7 lysate, 635/667 nm fluorescence, primary screen (AID 1150).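 Also: score pools 667 nm emission and signal to noise measuring lysate protein binding.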 To be noted: COS7 hTOR1A mutant lysate, 635 nm fluorescence, higher = more signal.
In test [10] the test system is Sonic hedgehog protein (Shh). As to the kind of experiment: Sonic hedgehog microarray binding compounds – biochemical, small-molecule microarray, 635/667 nm fluorescence, primary screen (AID 1151).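 Also: Shh protein binding to compounds spotted on small-molecule microarray slides; score combines spot fluorescence intensity with signal-to-noise across triplicate slides.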 To be noted: 635 nm fluorescence, higher = more signal.
Test [11] is described as follows: optical density shifts of acrAB sulA E. coli – strain DRC41, OD650, 48 h, E. coli filamentation inducer project, primary screen (AID 1152).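 Also: E. coli MC1000 strain DRC41 lacking acrAB efflux pump and sulA.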 To be noted: higher = more signal, called active from +8 up or from −8 down.
A short description of test [12]: probe aLefty1 binding on compound microarray – biochemical, small-molecule microarray, 635/667 nm fluorescence, primary screen (AID 1153).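 Also: score merges spot fluorescence with signal-to-noise ratio from the scanned slide images.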 To be noted: higher = more signal.
Test [13] is described as follows: plasmodial surface anion channel blockers, osmotic lysis – cell-based, P. falciparum Indochina, OD700, 1 h, primary screen (AID 1154). To be noted: P. falciparum Indochina infected RBC osmotic lysis, higher = more signal, called active from +8 up or from −8 down.
Test [14] in a line: plasmodial surface anion channel blockers, osmotic lysis – cell-based, P. falciparum Indochina, OD700, 2 h, primary screen (AID 1155).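 Also: lysis reports solute entry through the parasite surface anion channel PSAC.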 To be noted: P. falciparum Indochina infected erythrocytes, higher = more signal, called active from +8 up or from −8 down.
The nature of test [15]: changes in parasitized red cell lysis, either direction – P. falciparum Indochina, OD700, 3 h, PSAC antagonist project, primary screen (AID 1156). To be noted: P. falciparum-infected erythrocytes, osmotic lysis, higher = more signal, called active from +8 up or from −8 down.
A short description of test [16]: plasmodial surface anion channel blockers, osmotic lysis – cell-based, P. falciparum Indochina, OD700, 18 h, primary screen (AID 1157). To be noted: P. falciparum Indochina infected erythrocytes, osmotic lysis OD700, 18 h; higher = more signal, called active from +8 up or from −8 down.
Test [17] can be described thus: S6 kinase pathway phospho-S6 level changes – cell-based, A549, cytoblot, luminescence, serum-stimulated, primary screen (AID 1158).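 Also: serum-stimulated A549 lung adenocarcinoma cells; signal is phosphorylated S6 detected by cytoblot immunostaining with HRP secondary.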 To be noted: 5 h, higher = more signal.
Test [18] concerns the target NADPH oxidase 2 (Homo sapiens) (UniProt P04839). As to the kind of experiment: compounds shifting NOX2 Amplex Red fluorescence – cell-based, HEK293-NOX2, PMA-stimulated, NOX inhibitor project, primary screen (AID 1159). Also: test concentration not given here. To be noted: 45 min, higher = more signal, called active from +8 up or from −8 down.
The target in test [19] is NADPH oxidase 4 (Homo sapiens) (UniProt Q9NPH5). As to the kind of experiment: compounds shifting NOX4 Amplex Red fluorescence – cell-based, HEK293-NOX4, tetracycline-induced, NOX inhibitor project, primary screen (AID 1160). To be noted: HEK293-NOX4, Amplex Red H2O2 fluorescence, 45 min; higher = more signal, called active from +8 up or from −8 down.
The target of test [20] is NADPH oxidase 5 (Homo sapiens) (UniProt Q96PH1). Description: compounds shifting NOX5 Amplex Red fluorescence – cell-based, HEK293-NOX5, NOX inhibitor project, primary screen (AID 1161). To be noted: HEK293-NOX5, ionomycin, 45 min, higher = more signal.

Active and inactive are the calls of the source. Unless noted, no rule for the calls is given here.

Sequence of Streptavidin (Streptomyces avidinii) (P22629 whole entry, looked up): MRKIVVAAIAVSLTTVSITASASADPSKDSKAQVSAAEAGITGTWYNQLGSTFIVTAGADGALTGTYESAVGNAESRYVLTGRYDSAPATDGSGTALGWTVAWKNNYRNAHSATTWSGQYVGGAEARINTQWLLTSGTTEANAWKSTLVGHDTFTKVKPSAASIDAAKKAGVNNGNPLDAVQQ
Sequence of NADPH oxidase 2 (Homo sapiens) (P04839 whole entry, looked up): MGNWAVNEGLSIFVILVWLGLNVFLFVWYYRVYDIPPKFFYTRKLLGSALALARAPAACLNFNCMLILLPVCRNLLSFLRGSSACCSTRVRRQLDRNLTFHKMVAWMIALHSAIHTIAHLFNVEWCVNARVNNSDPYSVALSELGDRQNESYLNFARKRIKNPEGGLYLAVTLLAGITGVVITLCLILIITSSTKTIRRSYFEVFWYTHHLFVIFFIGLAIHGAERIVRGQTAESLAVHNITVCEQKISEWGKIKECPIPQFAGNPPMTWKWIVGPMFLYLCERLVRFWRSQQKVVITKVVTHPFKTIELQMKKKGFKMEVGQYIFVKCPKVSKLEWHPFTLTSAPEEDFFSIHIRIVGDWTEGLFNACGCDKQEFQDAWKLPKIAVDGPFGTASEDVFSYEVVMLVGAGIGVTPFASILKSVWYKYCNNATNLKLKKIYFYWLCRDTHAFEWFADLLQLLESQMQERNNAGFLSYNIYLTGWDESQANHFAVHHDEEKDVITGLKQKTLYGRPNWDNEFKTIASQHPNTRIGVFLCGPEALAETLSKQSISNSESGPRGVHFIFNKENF
Sequence of Torsin-1A (Homo sapiens) (O14656 whole entry, looked up): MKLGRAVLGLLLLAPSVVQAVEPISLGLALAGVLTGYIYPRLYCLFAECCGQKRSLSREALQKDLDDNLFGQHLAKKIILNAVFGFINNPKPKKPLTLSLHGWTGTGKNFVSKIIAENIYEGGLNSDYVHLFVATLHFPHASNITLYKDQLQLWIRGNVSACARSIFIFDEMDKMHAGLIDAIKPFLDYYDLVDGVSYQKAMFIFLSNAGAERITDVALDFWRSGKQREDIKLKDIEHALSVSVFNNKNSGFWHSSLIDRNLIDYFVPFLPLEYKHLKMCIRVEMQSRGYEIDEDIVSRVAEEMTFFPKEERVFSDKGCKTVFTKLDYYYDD
Sequence of NADPH oxidase 5 (Homo sapiens) (Q96PH1 whole entry, looked up): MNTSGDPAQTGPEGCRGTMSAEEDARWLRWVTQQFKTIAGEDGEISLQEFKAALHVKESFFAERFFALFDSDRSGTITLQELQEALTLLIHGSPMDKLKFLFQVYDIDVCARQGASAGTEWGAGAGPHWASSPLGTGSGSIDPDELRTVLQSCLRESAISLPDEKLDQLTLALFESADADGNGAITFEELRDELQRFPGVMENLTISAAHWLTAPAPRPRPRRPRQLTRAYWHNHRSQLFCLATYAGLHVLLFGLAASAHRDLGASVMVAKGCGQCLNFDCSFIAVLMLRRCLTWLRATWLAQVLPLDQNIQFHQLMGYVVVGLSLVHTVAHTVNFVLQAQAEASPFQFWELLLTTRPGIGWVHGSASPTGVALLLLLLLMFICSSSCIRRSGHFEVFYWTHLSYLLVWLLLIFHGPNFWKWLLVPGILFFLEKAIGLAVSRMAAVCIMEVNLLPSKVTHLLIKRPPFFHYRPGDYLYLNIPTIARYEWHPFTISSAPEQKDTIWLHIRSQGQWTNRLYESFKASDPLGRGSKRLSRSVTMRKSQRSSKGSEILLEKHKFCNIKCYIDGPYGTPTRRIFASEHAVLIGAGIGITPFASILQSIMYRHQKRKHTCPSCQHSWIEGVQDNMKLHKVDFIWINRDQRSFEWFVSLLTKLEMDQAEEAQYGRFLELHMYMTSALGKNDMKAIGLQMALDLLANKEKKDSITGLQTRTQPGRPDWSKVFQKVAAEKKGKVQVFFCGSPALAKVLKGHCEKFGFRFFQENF
Sequence of NADPH oxidase 4 (Homo sapiens) (Q9NPH5 whole entry, looked up): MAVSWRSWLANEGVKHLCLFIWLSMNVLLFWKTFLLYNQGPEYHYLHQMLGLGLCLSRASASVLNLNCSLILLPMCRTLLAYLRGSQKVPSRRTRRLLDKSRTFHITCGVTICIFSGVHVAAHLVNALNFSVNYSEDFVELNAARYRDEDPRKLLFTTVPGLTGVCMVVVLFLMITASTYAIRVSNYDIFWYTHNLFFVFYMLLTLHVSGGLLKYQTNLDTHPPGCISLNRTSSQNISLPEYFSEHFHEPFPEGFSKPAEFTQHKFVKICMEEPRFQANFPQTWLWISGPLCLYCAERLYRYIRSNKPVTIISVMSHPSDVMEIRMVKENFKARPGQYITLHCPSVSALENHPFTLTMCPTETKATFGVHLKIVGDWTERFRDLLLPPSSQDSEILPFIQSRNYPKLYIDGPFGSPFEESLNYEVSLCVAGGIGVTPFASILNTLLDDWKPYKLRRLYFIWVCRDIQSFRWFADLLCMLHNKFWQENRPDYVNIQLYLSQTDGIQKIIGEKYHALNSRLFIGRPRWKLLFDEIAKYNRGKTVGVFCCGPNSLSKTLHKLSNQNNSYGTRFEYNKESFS

Consider `COC(=O)[C@@]1(Cc2ccccc2)[C@H]2c3cc(C(=O)N(C)C)n(Cc4ccc(O)c(OC)c4)c3C[C@H]2CN1C(=O)c1ccccc1`, for which the composite z-score in test [1] is 0.672; in test [6], 0.468; in test [7], 0.877; with Torsin-1A (Homo sapiens) [8], 0.698; with Torsin-1A (Homo sapiens) [9], 1.06; in test [10] it was -0.851. This compound also showed a composite z-score in [12] of 0.774. Besides, the z-score is -4.52 (inactive) in test [2]; -0.886 (inactive) in [3]; -0.565 (inactive) in test [4]; 0.883 (inactive) in test [5]; -0.404 (inactive) in test [11]; 2.41 (inactive) in [13]. Moreover, the z-score is -0.214 (inactive) in test [14]; 0.158 (inactive) in [15]; -1.32 (inactive) in [16]; 1.67 in test [17]; -4.69 (inactive) in test [18]; -6.03 (inactive) in test [19]. Further, the z-score in test [20] is -6.08.

With `CCCCCCC#C[Si](O[C@H](c1ccccc1)c1cn(Cc2cccc(Cl)c2)nn1)(C(C)C)C(C)C`, the composite z-score in test [1] is -0.14; in test [6], 0.967; in [7], 0.0367; with Torsin-1A (Homo sapiens) [8], 0.317; in the test with Torsin-1A (Homo sapiens) [9], 0.213; in [10], 0.179. In test [12], this compound displayed a composite z-score of -0.142. Besides, the z-score in test [2] was -0.736 (inactive); in test [3], -0.628 (inactive); in [4], -1.12 (inactive); in test [5], -0.687 (inactive); in [11], 1.9 (inactive); in test [13], 0.876 (inactive). Further, the z-score in test [14] was 0.886 (inactive); in test [15], 0.0206 (inactive); in [16] it was 0.162 (inactive); in test [17], 0.635; in [18] it was -0.706 (inactive); in [19] it was -0.705 (inactive). Also, the z-score in [20] is -0.576.

For `CCC[C@@H]1C[C@@]1(CCC)[C@@H](NC(=O)c1cccs1)c1ccc(Cl)cc1`, the composite z-score in test [1] is -0.551; in [6] it was -0.7; in [7], -0.211; with Torsin-1A (Homo sapiens) [8], -0.312; with Torsin-1A (Homo sapiens) [9], -0.412; in [10], -0.949. The same compound registered a composite z-score in test [12] of 0.0319. The z-score in test [2] is -2.21 (inactive); in test [3], 0.803 (inactive); in test [4], 1.15 (inactive); in [5] it was -0.127 (inactive); in test [11], -0.26 (inactive); in test [13], -0.119 (inactive). Moreover, the z-score in [14] is -0.639 (inactive); in [15], 0.307 (inactive); in [16], 0.0519 (inactive); in test [17], -0.392; in test [18], -1.47 (inactive); in test [19], -0.556 (inactive). In test [20], the z-score was determined as 0.684.

Consider `C#CCNS(=O)(=O)N(C)C`, for which the composite z-score is -0.006 in [1]; 0.0573 in test [6]; -0.222 in [7]; 0.073 in the test with Torsin-1A (Homo sapiens) [8]; 0.0442 in the test with Torsin-1A (Homo sapiens) [9]; 0.666 in test [10]. In test [12], this compound displayed a composite z-score of -0.103. Moreover, the z-score in test [2] is 0.251 (inactive); in [3], -0.441 (inactive); in test [4], -0.882 (inactive); in [5] it was 0.526 (inactive); in test [11] it was 1.14 (inactive); in test [13] it was 0.132 (inactive). Also, the z-score in [14] was 0.262 (inactive); in test [15], -0.395 (inactive); in [16], 0.0625 (inactive); in test [17], 0.32; in test [18] it was -0.533 (inactive); in test [19], 0.183 (inactive). Besides, the z-score in test [20] stood at 0.112.

Regarding `CCCC[C@H]1OB(O)C[C@H]2C1=C(COc1ccccc1)Cn1c(=O)n(-c3ccccc3)c(=O)n12`, the composite z-score was 0.0561 in test [1]; 0.0395 in [6]; -0.104 in test [7]; 0.418 in the test with Torsin-1A (Homo sapiens) [8]; 0.5 in the test with Torsin-1A (Homo sapiens) [9]; 1.64 in test [10]. Moreover, the composite z-score in [12] is -0.06. The z-score in test [2] is -0.363 (inactive); in test [3], -0.127 (inactive); in [4] it was -0.141 (inactive); in test [5], 0.402 (inactive); in test [11], 0.4 (inactive); in test [13] it was 2.14 (inactive). In addition, the z-score was 0.0541 (inactive) in test [14]; 0.722 (inactive) in test [15]; 0.0113 (inactive) in test [16]; 0.279 in test [17]; -0.281 (inactive) in [18]; -0.216 (inactive) in test [19]. The z-score in test [20] came to 0.779.
